# Screens (PubChem)
# esBAF inh: inhibitors of esBAF chromatin remodeling in mouse ES cells; Bmi1-luciferase knock-in reporter, 24 h; 100% = twice the neutral-well signal; reporter increase, % at 12.5 µM; 2% of 350,000 active; in the data active = activation above about 40%; inconclusive = no clear call, values can overlap the other calls;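 note: 0% = median of the plate's neutral control wells and 100% = double that signal; a rise in the Bmi1 reporter signal indicates esBAF inhibition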
# MITF act: MITF TRPM1 promoter activation in melanoma cells; SK-MEL-5 TRPM1-promoter luciferase, 24 h; % of positive control, neutral wells = 0; activation, % at 12.5 µM; 0.75% of 300,000 active; AID 588334;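 active = mean activation of at least 80% with every replicate also reaching 80%; inconclusive = mean reaches 80% but some replicate falls short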;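 note: 0% = neutral control wells and 100% = parthenolide positive control wells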
# HIV Env fusion: blocks HIV Env-driven cell-cell fusion | HeLa-JRFL Env/CEM21 cell fusion, luciferase | inhibition, % at 12.3 µM | 1.1% of 360,000 active;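 active = mean replicate inhibition score of at least 50 and every replicate individually at or above 50; inconclusive = only one of the two criteria met; inactive = mean below 50 and not all replicates reaching 50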;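 note: 0% = plate neutral controls and 100% = maraviroc near 300 nM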
# Wnt bcat act: activators of Wnt/beta-catenin signaling | Wnt/beta-catenin reporter cell assay, activator, plate reader | activation, % at 9.35 µM | 1.2% of 300,000 active; in the data active = activation above about 30%, passing the limit was not always enough; inconclusive = no clear call, values can overlap the other calls;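 note: 0% = neutral control wells and 100% = positive control wells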
# miR-122 sensor: miR-122 inhibition in Huh7 cells; 0.3% of 340,000 active; Huh7 miR-122 Renilla luciferase sensor, 48 h; neutral wells = 0, positive control = 100; activation (reporter increase), % at 12.5 µM;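 active = mean replicate activation score at least 90 and every replicate individually at or above 90; inconclusive = only one of the two criteria met; inactive = neither criterion met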;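 note: higher luciferase means less miR-122 activity so hits act as miR-122 inhibitors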
# * hit, by the source's call; i = inactive; u = inconclusive; x = not tested or not shown; ! = repeats disagree; [ ] = remark or other dose. Sampled rows, rich in hits. Any-hit rate of the full collection: about 3.4%.
SMILES,esBAF inh,MITF act,HIV Env fusion,Wnt bcat act,miR-122 sensor
Cc1cc(C(=O)COC(=O)c2ccc(Cl)c(S(N)(=O)=O)c2)c(C)n1C1CC1,77.8*,97.2*,-85.8,44.6*,x
N#C/C(=C(/O)c1cccc(F)c1)c1nc2ccccc2s1,x,52.3,-10.2,34.4*,x
CC(C)OC(=O)CSc1nnnn1-c1ccc2c(c1)OCCO2,68.5*,52.5,-26.8,9.7,-1.0
COc1ccc(C(=O)O)cc1S(=O)(=O)Nc1ccc(C)cc1,x,-3.2,5.9,-1.3,x
CC(C)(C)NC(=O)C1C(c2ccc(C(F)(F)F)cc2)=Nc2ccccc2N1C(=O)c1cccc(C(F)(F)F)c1 (centres undefined),x,x,66.7*,0.1,x
Cc1ccc(OCc2ccc(C(=O)O)o2)cc1C,u,18.7,-70.1,29.8,-7.6
COc1ccc(C#Cc2ccc(C3=CC(=O)CC(C)(C)C3=O)cc2)cc1,39.9,x,0.5,2.4,-6.7
C[C@@H]1CN([C@@H](C)CO)C(=O)c2ccccc2-c2ccccc2CO[C@H]1CN(C)S(=O)(=O)c1ccc(C(F)(F)F)cc1,0.1,x,19.9[16.7 µM],x,x
Nc1ccc2c(c1)Cc1cc(N)c(Br)cc1-2,x,22.9,-140.9,-5.5,x
CCN(C(=O)CCS(=O)(=O)c1cc2c(cc1Cl)NC(=O)CO2)c1ccccc1,-4.3,4.3,71.9*,-2.5,-5.0
Cc1cccc(C)c1OCC(O)Cn1c2ccccc2c2ccccc21 (centres undefined),5.1,x,57.1*,x,7.0
CNC(=O)C[C@H]1CC[C@H]2[C@@H](COc3ccc(NS(=O)(=O)c4cccc(F)c4)cc3C(=O)N2C)O1,0.9,x,-8.8[16.7 µM],x,-3.2[16.7 µM]
Fc1ccc(Cn2nnnc2C(c2ccc(Cl)cc2)N2CCSCC2)cc1 (centres undefined),x,2.9,52.3*,-0.3,13.6
COc1cc(S(=O)(=O)N2CCCCCC2)c(OC)cc1Br,4.6,x,-15.3,x,307.9*
CNC[C@@H]1OCCCC[C@H](C)Oc2ccc(NC(=O)Nc3cccc4ccccc34)cc2C(=O)N([C@H](C)CO)C[C@@H]1C,-4.5,x,15.3[16.7 µM],x,-1.2[16.7 µM]
CN(C)CCCNc1cc(-c2ccccc2)nc2cc(-c3cccc(F)c3)nn12,-22.4,x,-18.8,-3.8,-3.9
C[C@H](CO)N1C[C@H](C)[C@@H](CN(C)Cc2ccc(Oc3ccccc3)cc2)Oc2ccc(NC(=O)CCC(F)(F)F)cc2CC1=O,-2.1,x,-5.0[16.7 µM],x,2.6[16.7 µM]
CN(C)CC(=O)Nc1ccc2c(c1)[C@@H]1C[C@@H](CC(=O)NCc3cc(F)ccc3F)O[C@H](CO)[C@@H]1O2,0.4,x,2.9[16.7 µM],x,8.2[16.7 µM]
C[C@@H]1CN([C@H](C)CO)C(=O)c2cc(NC(=O)NC3CCCCC3)ccc2O[C@@H](C)CCCCO[C@@H]1CN(C)CC1CCCCC1,6.2,x,1.3[16.7 µM],x,-7.4[16.7 µM]
Cc1ccc(Nc2nc(COC(=O)C3CC3)cs2)cc1,48.5*,u,-35.8,8.4,-1.0
Cc1ccccc1OCCCn1c(=O)sc2ccccc21,54.3*,71.8,x,x,0.6
Cc1cccn2c1nc(=S)n2C(=O)c1ccco1,x,60.8,-29.2,71.8*,x
O=c1c2cc(N3CCOCC3)ccc2[nH]c(=S)n1Cc1ccc(Cl)cc1,54.4*,59.6,-35.6,x,13.4
Cc1ccc(Oc2ccc(/C=N/O)cn2)cc1,48.0*,x,x,5.3,-5.5
O=C1N=C(N2CCCCC2)SC1=C1CCCCC1,75.4*,46.7,x,x,-3.3
SMILES,esBAF inh,MITF act,HIV Env fusion,Wnt bcat act,miR-122 sensor
Cc1ccc(S(=O)(=O)Nc2ccc3c(c2)C(=O)N([C@H](C)CO)C[C@@H](C)[C@@H](CN(C)Cc2ccc(C(F)(F)F)cc2)OCCCC[C@@H](C)O3)cc1,-5.1,x,68.5*[16.7 µM],x,-8.1[16.7 µM]
COc1ccc(-c2cc(C(=O)NCc3cccnc3)no2)cc1,24.6,17.1,-2.5,x,4.0
FC(F)(F)c1cccc(-c2cc3nc(NCCOc4ccccc4)ccn3n2)c1,33.8,x,28.4,6.0,x
COc1cccc(COc2ccc3ccc(=O)oc3c2)c1,39.1,60.7,-86.3,24.9,-7.2
Cc1ccc(S(=O)(=O)NCC[C@@H]2CC[C@@H](NC(=O)c3cnccn3)[C@H](CO)O2)cc1,-1.9,x,3.7[16.7 µM],x,101.4*[16.7 µM]
O=C(NC(C(=O)O)c1ccccc1)c1ccccc1 (centres undefined),1.7,-14.2,-17.5,2.2,-12.1
CC1CCN(C(c2ccc(N(C)C)cc2)c2nnnn2Cc2ccc(F)cc2)CC1 (centres undefined),5.6,6.4,x,x,-5.6
CC(C)NC(=O)N(C)C[C@@H]1Oc2ccc(NC(=O)Cc3ccccc3)cc2C(=O)N([C@@H](C)CO)C[C@@H]1C,-4.0,x,x,x,-1.1[16.7 µM]
CCOc1ccc(OCc2ccc(C(=O)OCc3ccccn3)o2)cc1,x,4.9,-81.4,32.9*,1.5
N#Cc1ccc(-c2ccc3c(c2)[C@@H]2[C@@H](CCN2C(=O)c2ccc4c(c2)OCO4)[C@@H](CO)N3)cc1,0.1,x,x,x,-1.5[16.7 µM]
CCCCN(C)c1c(C)nc2ccc(C(=O)N(CC)CCN(C)C)cn12,0.4,x,62.6*,-1.1,-11.7
Cc1cccc(S(=O)(=O)C(C#N)c2nc3ccccc3nc2N2CCCC2)c1 (centres undefined),11.2,-4.9,x,x,118.6*
C[C@@H]1CCCCO[C@@H](CN(C)S(=O)(=O)c2ccc(F)cc2)[C@@H](C)CN([C@@H](C)CO)C(=O)c2cc(NS(=O)(=O)c3cn(C)cn3)ccc2O1,1.2,x,-38.3[16.7 µM],x,3.5[16.7 µM]
CO[C@@H]1CN(C)C(=O)c2cc(NS(C)(=O)=O)ccc2OC[C@H](C)N(C)C[C@H]1C,-3.7,x,-2.7[16.7 µM],x,x
Cc1noc(C)c1NC(=O)Nc1ccc2c(c1)CC(=O)N([C@@H](C)CO)C[C@@H](C)[C@@H](CN(C)C(=O)Nc1c(C)noc1C)O2,0.0,x,-6.6[16.7 µM],x,2.2[16.7 µM]
C[C@@H]1CN([C@@H](C)CO)C(=O)c2cc(NC(=O)C3CC3)ccc2O[C@H]1CN(C)Cc1ccc(-c2ccccc2)cc1,-4.3,x,x,x,-6.0[16.7 µM]
CCC(=O)Nc1ccc2c(c1)C(=O)N(C)C[C@H](OC)[C@H](C)CN(CC1CC1)[C@@H](C)CO2,3.4,x,x,x,x
CC1(C)CC(=O)/C(=N/Nc2ccc(Cl)cc2)CO1,54.6*,69.3,-87.5,51.7*,-1.9
COCC(=O)Nc1ccc2c(c1)C(=O)N(C)C[C@H](OC)[C@H](C)CN(CCc1ccccc1)[C@H](C)CO2,3.7,x,4.1[16.7 µM],x,x
CSc1ccc(S(=O)(=O)NC2CCCCCC2)cc1,6.8,-11.4,x,x,102.5*
OC[C@@H]1CC[C@@H](Cc2ccc(-c3ccccc3)cc2)O1,68.2*,6.0,-29.7,29.2,-2.8
CC1(C)CCC(=O)N2CC[C@H]3C[C@H](OC(=O)Nc4ccc5c(c4)OCO5)C[C@@H]1[C@H]32,37.9,104.1*,x,14.3,1.3
O=C(O)CSCC(=O)Nc1cc(C(F)(F)F)ccc1Cl,7.1,-4.0,-21.0,-1.1,x
CCN(C(=O)C1=COCCO1)c1nc2c(C)cccc2s1,48.0*,71.4,-13.4,-4.4,-7.0
C[C@@H]1CN([C@H](C)CO)C(=O)c2cc(C#Cc3ccccc3)cnc2O[C@@H]1CN(C)C(=O)CN(C)C,2.4,x,-10.2[16.7 µM],x,-9.3[16.7 µM]
O=C(Nc1nnc(Cc2ccccc2)s1)c1ccco1,46.2*,48.5,-72.6,25.0,2.3
COc1ccc(C(=S)Nc2ccc(C)cc2)cc1,x,109.2*,x,x,4.6
Cc1ccc(-c2cc3ccccc3nc2N)cc1,46.9*,x,-33.0,20.2,-13.3
CNC[C@H]1Oc2c(NC(=O)Nc3ccc(C(F)(F)F)cc3)cccc2C(=O)N([C@H](C)CO)C[C@H]1C,0.2,x,-4.5[16.7 µM],x,-8.5[16.7 µM]
CN(Cc1ccc(OC(F)F)cc1)C(=O)c1ccccc1Sc1ccccc1C#N,-7.7,0.1,56.0*,-11.4,x
